Values joined by “and” are separate entries in the source; they are usually repeats but may differ in a detail not shown here. Equal entries are not always repeated. Records with an inconclusive call do not appear. Where a structure was tested more than once in an assay, its records may differ in their call. Active and inactive are the calls of the source. The calls were made as follows, unless noted: active = hit-call score of the fitted dose curve at least 0.9, where 1 is the maximum; inactive = score below 0.9.

Experiment [1] has as its target Estrogen receptor (Homo sapiens) (UniProt P03372). Briefly: CCTE_Deisenroth_AIME_384WELL_LUC_Shift: CCTE's 384-well Estrogen Receptor Transactivation Assay with AIME metabolic competence data shift (ERTA luciferase; difference in metabolism positive and negative), Deisenroth Lab (AID 2284041).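 Also: shift is response with S9 minus without S9 so positive means metabolism raised ER signal.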 The procedure, abridged: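 Here, parent compounds undergo 2 h phase I metabolism by PB/BNF-induced rat S9 before 24 h transactivation in VM7Luc4E2 cells; the curve models S9-positive minus S9-negative response over a 10-point series.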

Experiment [2] concerns DIO2 (gene 1734). The experiment in a line: CCTE_GLTED_hDIO2: CCTE's human Deiodinase 2 (DIO2) Inhibition Assay, Great Lakes Toxicology and Ecology Division (GLTED) Lab (AID 2284050; active = hit-call score of the fitted dose curve at least 0.9, where 1 is the maximum). The procedure, abridged:
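In this cell-free test, chemicals are exposed to human deiodinase type 2 for 3 hours. Released iodide is determined spectrophotometrically via the Sandell-Kolthoff method, and signal loss relative to DMSO is fitted.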

Experiment [3] relates to DIO3 (gene 1735). The experiment in a line: CCTE_GLTED_hDIO3: CCTE's human Deiodinase 3 (DIO3) Inhibition Assay, Great Lakes Toxicology and Ecology Division (GLTED) Lab (AID 2284055; active = hit-call score of the fitted dose curve at least 0.9, where 1 is the maximum;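 as to AC50: potency is for inhibition seen as loss of released iodide signal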). The procedure, abridged: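 Enzyme activity is tracked as iodide release from substrate by recombinant human DIO3 over 3 h with chemical present. A second Sandell-Kolthoff step converts iodide to an absorbance signal, fitted relative to DMSO.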

Experiment [4] in a line: CCTE_Shafer_MEA_acute_AB: CCTE's Alamar Blue Assay for Cytotoxicity in the Neural Acute Assay, Shafer Lab (AID 2284069; active = hit-call score of the fitted dose curve at least 0.9, where 1 is the maximum;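 also: active compounds lower the viability signal compared with DMSO wells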). The procedure, abridged: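 Read-out: resazurin fluorescence (ex 544, em 590 nm) after CTB reagent at 1:6 dilution in fresh media. Cells: primary rat cortical neuron networks, DIV 13 or 15, chemically exposed on MEA plates; DMSO as negative control/baseline.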
(In general: Alamar Blue is a resazurin reagent that responds to reducing activity.)

A short description of experiment [5]: CCTE_Shafer_MEA_dev_burst_rate: CCTE's Neural Network Formation Assay for Burst Rate, Shafer Lab (AID 2284042).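 As to AC50: potency for loss of burst rate below DMSO control.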 The procedure, abridged: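 Rat primary cortical cultures on PEI/laminin MEA; compound from plating, re-dosed at DIV 5, 9 media change. Single-electrode bursts/recording length, well mean of active electrodes; AUC over DIV 5–12 recordings; loss-of-signal vs DMSO.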

Experiment [6] is described as follows: CCTE_Shafer_MEA_dev_bursting_electrodes_number: CCTE's Neural Network Formation Assay for Number of Bursting Electrodes, Shafer Lab (AID 2284043; active = hit-call score of the fitted dose curve at least 0.9, where 1 is the maximum;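 also: potency is for loss of bursting electrodes relative to DMSO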). The procedure, abridged: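 Primary rat cortical neurons were cultured on PEI-coated 48-well MEA plates (16 electrodes/well) and exposed from plating through day 12, with compound renewed at feeds on DIV 5 and 9. Electrodes bursting ≥1 per 2 min were counted on DIV 5, 7, 9, 12; trapezoidal AUC taken.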

Experiment [7] can be described thus: CCTE_Shafer_MEA_dev_per_burst_interspike_interval: CCTE's Neural Network Formation Assay for Burst Interspike Interval, Shafer Lab (AID 2284044).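 Also: mean spike spacing inside bursts as AUC over recordings on days 5 7 9 12.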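 As to AC50: potency for a decrease of within-burst interspike interval below DMSO level.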 The procedure, abridged:
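Mean interspike interval within single-electrode bursts, averaged over bursting electrodes, from rat cortical cultures on MEA plates recorded on days 5, 7, 9 and 12. Continuous compound exposure from plating; trapezoidal AUC fitted downward relative to DMSO.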

Experiment [8] is described as follows: CCTE_Shafer_MEA_dev_burst_duration_mean: CCTE's Neural Network Formation Assay for Mean Burst Duration, Shafer Lab (AID 2284045). The procedure, abridged:
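Primary rat cortical neurons on PEI-coated 16-electrode MEA wells, exposed from plating through day 12 with compound renewed at DIV 5 and 9; spontaneous activity recorded days 5, 7, 9, 12. Well-mean burst duration collapsed as trapezoidal AUC, fitted for loss versus DMSO.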

Experiment [9] in a line: CCTE_Shafer_MEA_dev_interburst_interval_mean: CCTE's Neural Network Formation Assay for Mean Interburst Interval, Shafer Lab (AID 2284046).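 Also: well-mean interburst interval of bursting electrodes as AUC over four recording days; curve fitted for decrease in interburst interval relative to DMSO.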 The procedure, abridged:
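Rat cortical neurons, 1.5 x 10^5 cells/well, 48-well MEA; compound from day 0 through DIV 12, media and treatment renewed DIV 5/9. Recordings DIV 5, 7, 9, 12; well-mean interburst interval → trapezoidal AUC, loss direction vs DMSO.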

Experiment [10] can be described thus: CCTE_Shafer_MEA_dev_inter_network_spike_interval_mean: CCTE's Neural Network Formation Assay for Mean Inter-network Spike Interval, Shafer Lab (AID 2284047). The procedure, abridged:
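Primary rat cortical neurons on PEI-coated 48-well MEAs (16 electrodes/well) were exposed from plating day 0 to DIV 12, with dosing renewed at DIV 5 and 9. Recordings at DIV 5, 7, 9, 12 were collapsed by trapezoidal AUC, loss-of-signal fit vs DMSO.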

Experiment [11] in a line: CCTE_Shafer_MEA_dev_network_spike_number: CCTE's Neural Network Formation Assay for Number of Network Spikes, Shafer Lab (AID 2284048).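 Also: synchronized bursts across electrodes counted on days 5 7 9 12 and integrated as AUC.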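 As to AC50: fit as a loss of signal meaning fewer network spikes than DMSO.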 The procedure, abridged: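 Primary rat cortical neurons were seeded at 1.5 x 10^5 cells/well on PEI-coated 16-electrode MEA wells with laminin, exposed from plating day 0, compound renewed at DIV 5 and 9. Network spikes were recorded on days 5, 7, 9, 12 and summarized as trapezoidal AUC versus DMSO.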

Experiment [12] is described as follows: CCTE_Shafer_MEA_dev_network_spike_peak: CCTE's Neural Network Formation Assay for Mean Number of Electrodes in Network Spike, Shafer Lab (AID 2284049).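 Also: fitted for loss of signal meaning fewer electrodes in network spikes than DMSO.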 The procedure, abridged: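 Continuous 12-day exposure of rat cortical cultures, starting at plating, on MEA plates. Endpoint: electrodes participating in network-spike peaks, AUC across DIV 5–12, DMSO as negative control.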

Experiment [13] in a line: CCTE_Shafer_MEA_dev_spike_duration_mean: CCTE's Neural Network Formation Assay for Mean Spike Duration, Shafer Lab (AID 2284051).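 Also: mean network spike duration pooled as area under curve over DIV 5 to 12 recordings; potency for a decrease in mean network spike duration versus DMSO.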 The procedure, abridged: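 Rat cortical primary cultures, 48-well MEA (16 electrodes/well); compound from plating, renewed DIV 5, 9. Network spike duration (AxIS adaptive detector) recorded DIV 5/7/9/12, combined as trapezoidal AUC; loss direction vs DMSO.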

A short description of experiment [14]: CCTE_Shafer_MEA_dev_network_spike_duration_std: CCTE's Neural Network Formation Assay for Standard Deviation of Network Spike Duration, Shafer Lab (AID 2284052).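 Also: area under curve of spike duration SD across recording days 5 to 12; hits are decreases in network spike duration SD versus DMSO vehicle.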 The procedure, abridged: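 Rat cortical cultures, 1.5 x 10^5 cells/well, exposed continuously from plating to DIV 12 with media/compound renewal at DIV 5, 9. Spontaneous activity recorded DIV 5/7/9/12, AxIS adaptive spike detector; AUC across days; negative direction vs DMSO.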

The nature of experiment [15]: CCTE_Shafer_MEA_dev_per_network_spike_spike_number_mean: CCTE's Neural Network Formation Assay for Mean Number of Spikes in a Network Spike, Shafer Lab (AID 2284053).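 As to AC50: fitted as decrease in spikes per network spike relative to DMSO.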 The procedure, abridged: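 Rat cortical primary cultures on 48-well MEA; compound from day 0, re-dosed with full media change DIV 5, 9. Recorded DIV 5, 7, 9, 12; spikes in 0.05 s window at network-spike peak ÷ total network spikes; AUC; loss vs DMSO.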

Experiment [16] can be described thus: CCTE_Shafer_MEA_dev_per_network_spike_spike_percent: CCTE's Neural Network Formation Assay for Percent of Spikes in a Network Spike, Shafer Lab (AID 2284054). The procedure, abridged:
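Primary rat cortical neurons on 16-electrode MEA wells (PEI-coated, laminin at plating), exposed from day 0 with renewal at DIV 5 and 9; spikes within 0.05 s of network-spike peaks over total spikes, AUC across days 5, 7, 9, 12.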

Experiment [17] in a line: CCTE_Shafer_MEA_dev_LDH: CCTE's Lactate Dehydrogenase Assay for Cytotoxicity in the Neural Network Formation Assay, Shafer Lab (AID 2284068; active = hit-call score of the fitted dose curve at least 0.9, where 1 is the maximum;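 also: exposure for twelve days from plating with re-dosing on DIV 5 and 9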). The procedure, abridged: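 Rat cortical primary neurons, MEA culture; dosing day 0–12, full medium plus compound exchange DIV 5, 9. Read-out: LDH enzyme activity, spectrophotometric. DMSO = negative control/baseline; signal loss → cytotoxicity.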

The nature of experiment [18]: CCTE_Shafer_MEA_dev_AB: CCTE's Alamar Blue Assay for Cytotoxicity in the Neural Network Formation Assay, Shafer Lab (AID 2284083; active = hit-call score of the fitted dose curve at least 0.9, where 1 is the maximum;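 also: resazurin reduction fluorescence as viability of cultured neurons; twelve days of exposure from plating with re-dosing on DIV 5 and 9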). The procedure, abridged:
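Rat cortical primary cultures, 1.5 x 10^5 cells/well on MEA; continuous compound exposure over 12 days of network development, re-dosed with full medium change DIV 5 and 9. Alamar Blue fluorescence; loss of signal = cytotoxicity vs DMSO baseline.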

A short description of experiment [19]: UKN5_HCS_SBAD2_cell_viability: Viability Assessment in the University of Konstanz (UKN) Leist Lab Neurite Outgrowth Assay in human iPSC-derived immature Dorsal Root Ganglia Neurons (UKN5) (AID 2284056). The procedure, abridged: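 iPSC-derived immature peripheral neurons (SBAD2) seeded on Matrigel with CHIR99021, SU5402 and DAPT, dosed 1 h later for 24 h. Viability from Hoechst H-33342 and calcein-AM live staining, high-content imaging; bidirectional fit versus DMSO.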

Experiment [20] in a line: UKN5_HCS_SBAD2_neurite_outgrowth: University of Konstanz (UKN) Leist Lab Neurite Outgrowth Assay in human iPSC-derived immature Dorsal Root Ganglia Neurons (UKN5) (AID 2284070). The following applies: actives raise or lower the signal. The procedure, abridged: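 SBAD2 neurons, 24 h compound treatment, calcein-AM neurite area via HCS imaging; DMSO baseline, gain or loss of signal.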

Chain of Estrogen receptor (Homo sapiens) (P03372 whole entry, looked up): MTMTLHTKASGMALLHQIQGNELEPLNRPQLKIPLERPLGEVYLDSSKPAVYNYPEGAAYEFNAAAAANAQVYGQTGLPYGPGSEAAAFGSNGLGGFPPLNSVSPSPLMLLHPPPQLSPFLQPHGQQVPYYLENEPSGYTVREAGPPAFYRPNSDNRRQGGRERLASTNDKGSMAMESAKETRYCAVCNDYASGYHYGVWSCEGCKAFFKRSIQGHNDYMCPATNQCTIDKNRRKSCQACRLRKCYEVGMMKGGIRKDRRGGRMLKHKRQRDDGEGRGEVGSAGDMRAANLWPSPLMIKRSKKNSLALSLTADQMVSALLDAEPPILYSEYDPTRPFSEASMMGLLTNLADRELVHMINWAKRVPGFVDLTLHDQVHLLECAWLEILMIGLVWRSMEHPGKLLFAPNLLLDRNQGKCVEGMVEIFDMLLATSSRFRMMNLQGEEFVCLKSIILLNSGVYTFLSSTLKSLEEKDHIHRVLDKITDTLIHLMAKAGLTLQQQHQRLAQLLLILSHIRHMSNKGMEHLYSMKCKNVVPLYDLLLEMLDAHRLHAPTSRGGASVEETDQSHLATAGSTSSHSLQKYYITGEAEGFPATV

With `CCCCCCCCSC(=O)Oc1cc(Cl)nnc1-c1ccccc1`, the result in experiment [1] was inactive.
The same measure, in the same setting: to `O=S(=O)(c1ccc(Cl)cc1)c1ccc(Cl)cc1` belongs “inactive”; to `NC(=O)O`, “inactive”; to `CC(=O)c1cc(C(C)(C)C)cc2c1CCC2(C)C`, “inactive”.
The same measure, in the same setting: the same measure for `CC1(C)CCC(Cc2ccc(Cl)cc2)C1(O)Cn1cncn1` (centres undefined): “inactive”; for `O=C(NCO)NCO`: “inactive”.
On the same count and under the same terms, to `CNC` belongs “inactive”.
Take `OCC(O)CCl` (centres undefined): the AC50 in experiment [1] is 0.00281 µM (active).
Turning to `ClC(Cl)=C(Cl)C(Cl)=C(Cl)Cl`, in experiment [1], the result was inactive.
In the case of `COP(=O)(OC)OC`, the result in experiment [1] was inactive.
Turning to `[O-][Cl+2]([O-])O`, the result in experiment [1] was inactive.
As for `Clc1ccc(COC(Cn2ccnc2)c2ccc(Cl)cc2Cl)cc1` (centres undefined), the AC50 in experiment [2] was 95.2 µM (active). Besides, in [3], the compound was classed as inactive.
`COC(=O)Cc1ccccc1`: the compound was called inactive in experiment [4].
With `CCC(=O)C(CC(C)N(C)C)(c1ccccc1)c1ccccc1` (centres undefined), the AC50 in experiment [5] is 4.16 µM (active); in experiment [6], 4.45 µM (active); in [7] it was 6.65 µM (active); in experiment [9] it was 4.24 µM (active); in experiment [12], 4.26 µM (active); in experiment [13], 3.49 µM (active). For the same compound, the figures for the AC50 in experiment [15], in experiment [16] and in experiment [17] were 3.36 µM (active), 7.25 µM (active) and 7.25 µM (active), respectively. Further, the call in [8], in [10], in [11], in [14], in [4] and in experiment [18] was inactive.
In the case of `CC(C)(OO)c1ccccc1`, the outcome in experiment [4] was inactive.
With `Cl/C=C\C[N+]12CN3CN(CN(C3)C1)C2`, the compound was called inactive in [2]. Moreover, in experiment [3], the concentration at half-maximal activity (AC50) was 100 µM (active).
Take `C[C@]12CCC(=O)C[C@@H]1CC[C@@H]1[C@@H]2CC[C@]2(C)[C@@H](O)CC[C@@H]12`: in experiment [4], the compound was called inactive.
In the case of `CCOP(=S)(OCC)Oc1nc(Cl)c(Cl)cc1Cl`, the AC50 in [5] was 17.1 µM (active); in [6], 23.2 µM (active) and 4.58 µM (active) and 21.5 µM (active); in experiment [7], 15.7 µM (active) and 5.07 µM (active); in [9], 15.2 µM (active) and 15 µM (active); in [11] it was 23 µM (active) and 3.97 µM (active); in experiment [12] it was 23 µM (active) and 10 µM (active) and 23.1 µM (active). The AC50 was 23 µM (active) and 15 µM (active) and 21.7 µM (active) in [13]; 22.7 µM (active) in experiment [14]; 22.1 µM (active) and 23.9 µM (active) in experiment [15]; 23.4 µM (active) and 20.2 µM (active) in experiment [16]; 13.2 µM (active) and 13.7 µM (active) and 24.3 µM (active) in experiment [17]; 18.2 µM (active) and 22.5 µM (active) and 24 µM (active) in experiment [18]. Further, the compound was classed as inactive in experiment [5], in [7], in experiment [8], in experiment [9], in [10] and in [11]. The compound was called inactive in experiment [14], in experiment [15], in [16], in experiment [19] and in [20].
On to `O=C(Nc1ccc2[nH]ccc2c1)c1cc2cc(F)ccc2n1Cc1cccc(F)c1`, for which, in experiment [4], the result was inactive.
For `CC(C)(c1ccc(OCC2CO2)cc1)c1ccc(OCC2CO2)cc1` (centres undefined), the AC50 in experiment [2] was 3.76 µM (active); in experiment [3] it was 3.62 µM (active).

As a reminder, the AC50 is the midpoint of the concentration-response curve, whichever way the signal moves.

Source of the values: PubChem BioAssay (EPA / NIEHS).
